This note sets out measurements from PubChem BioAssay AID504339 (National Center for Advancing Translational Sciences (NCATS), 2011).

Several values for one entry are separate records, joined by “and”; a condition that tells them apart may be missing. Equal entries are not always repeated. Out of some 390,000 compounds screened, about 17,000 (4.4%) were called active. Where a call stands in place of a potency, no number is given. Another 8% or so got no clear call; they are omitted. This is one part of a sample in which actives are shown more often than they occur. Calls come from the whole dose curve; as a rule, active = well fitted inhibition curve with a large enough effect; inconclusive = small, poorly fitted or top-dose-only effect; inactive = no such curve, though single readings can be large or run the other way. Some compounds were tested as several samples or in several runs, with calls that do not always agree.
Potency is the fitted concentration of half-maximal effect.

For the test, the target named is Lysine-specific demethylase 4A (Homo sapiens) (UniProt O75164). Put plainly: qHTS Assay for Inhibitors of JMJD2A-Tudor Domain. Note: nearly all actives have a fitted effect of over 50% in size. The note with it: AlphaScreen JMJD2A-Tudor / H3K4me3 peptide binding; series mostly up to 114 µM. (In general: In qHTS, concentration-response curves come from the screen itself.)
Chain of Lysine-specific demethylase 4A (Homo sapiens) (O75164 whole entry, looked up, the tested form may be a part): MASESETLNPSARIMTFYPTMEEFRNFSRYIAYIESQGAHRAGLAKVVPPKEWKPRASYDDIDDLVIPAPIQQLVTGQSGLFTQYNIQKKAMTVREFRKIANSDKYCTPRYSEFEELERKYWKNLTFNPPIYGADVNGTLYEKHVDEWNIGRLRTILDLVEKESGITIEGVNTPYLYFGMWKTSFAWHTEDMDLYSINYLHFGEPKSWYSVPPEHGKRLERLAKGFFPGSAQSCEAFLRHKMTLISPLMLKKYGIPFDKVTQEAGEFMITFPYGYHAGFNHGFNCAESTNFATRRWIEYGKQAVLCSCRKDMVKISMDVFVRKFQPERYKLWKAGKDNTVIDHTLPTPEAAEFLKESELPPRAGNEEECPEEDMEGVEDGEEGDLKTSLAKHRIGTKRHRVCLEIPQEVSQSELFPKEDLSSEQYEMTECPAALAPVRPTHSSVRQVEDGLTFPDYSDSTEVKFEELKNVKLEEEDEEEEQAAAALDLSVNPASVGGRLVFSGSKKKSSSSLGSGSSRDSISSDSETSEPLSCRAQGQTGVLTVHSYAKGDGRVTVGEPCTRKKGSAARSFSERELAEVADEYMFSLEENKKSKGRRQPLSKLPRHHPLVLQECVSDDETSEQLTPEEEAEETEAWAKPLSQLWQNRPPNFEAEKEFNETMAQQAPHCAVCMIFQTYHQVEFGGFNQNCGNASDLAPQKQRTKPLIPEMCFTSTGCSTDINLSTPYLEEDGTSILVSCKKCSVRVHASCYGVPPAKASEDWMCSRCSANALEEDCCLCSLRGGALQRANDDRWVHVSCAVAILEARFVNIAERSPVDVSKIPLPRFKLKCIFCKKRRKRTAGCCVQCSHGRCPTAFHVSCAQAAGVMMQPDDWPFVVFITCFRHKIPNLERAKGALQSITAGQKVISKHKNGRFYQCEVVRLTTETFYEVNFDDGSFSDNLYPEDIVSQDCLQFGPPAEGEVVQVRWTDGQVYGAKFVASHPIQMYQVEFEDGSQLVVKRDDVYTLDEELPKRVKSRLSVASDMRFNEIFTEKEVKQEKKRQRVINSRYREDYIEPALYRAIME
Consider `CCOC(=O)N1CCc2c(sc3c2c(=O)n(Cc2ccccc2)c(=O)n3CC(=O)Nc2cccc(C)c2)C1`, for which the Potency result is “inactive”.
Consider `Cc1c(-c2nsc(NC(=O)c3cccc(Cl)c3)n2)nnn1-c1ccccc1C(F)(F)F`, for which the Potency result is “inactive”.
Regarding `Cc1ccccc1Nc1c(-c2ccccc2)nc2ncccn12`, the Potency result was “inactive”.
Take `CN(C)c1ccc(Nc2c3c4c(cccc4n(C)c2=O)C(=O)c2ccccc2-3)cc1`: the Potency was 3.55 µM (active).
The value for `COc1ccc(C(=O)c2oc3ccc(Br)cc3c2NC(C)=O)cc1` was “inactive”; that for `Cc1cc(C)nc(N(C#N)CC(=O)Nc2ccccc2)n1` was “inactive”.
In the case of `O=C(O)c1ccc(-n2nc(-c3ccccc3)c3ccccc3c2=O)cc1`, the Potency entry is “inactive”.
For the compound `CC(C)(C)N(CC#CCC(O)(c1ccccc1)C1CCCC1)CCO` (centres undefined), the Potency is 50.1 µM (active).
The same measure for `CCOc1ccccc1C(=O)Nc1ccc2c(c1)N(C)C(=O)c1ccccc1S2`: “inactive”; for `S=c1[nH]nc(-c2cccs2)n1/N=C/c1cccs1`: 10 µM (active).
Turning to `COc1ccc(CNC(=O)c2cc3c(-c4ccccc4F)nn(C)c3s2)c(OC)c1`, the Potency entry was “inactive”.
The value for `O=C(CCc1nc(CN2CCN(S(=O)(=O)c3ccc(Cl)cc3)CC2)no1)N1CCCCC1` was “inactive”.
Regarding `CC(CN1CCCCC1)OC(=O)c1ccccc1Cl` (centres undefined), the Potency entry is “inactive”.
The same measure for `CN1/C(=c2/s/c(=C3/C(=O)N(c4ccccc4)NC3=Nc3ccccc3)n(C)c2=O)C(C)(C)c2ccccc21`: 28.2 µM (active); for `Cc1ccc(-c2nn(CCC(=O)Nc3ccc(Cl)c(Cl)c3)c(=O)c3ccccc23)cc1`: “inactive”.
The same measure for `Cc1cccc(C)c1NC(=S)N1CCCCCC1`: “inactive”; for `Cc1cccc(N2CCN(C(=O)c3cc4c(=O)oc5ccccc5c4s3)CC2C)c1` (centres undefined): “inactive”; for `O=C(NCCCn1ccnc1)C(=O)NCC1OCCN1S(=O)(=O)c1cc(F)ccc1F` (centres undefined): 39.8 µM (active).
Take `COc1ccc(CC(=O)NCC(=O)N/N=C/c2cc(Br)ccc2OC)cc1`: the Potency entry is “inactive”.
The same measure for `CCOC(=O)c1ccc(NC(=O)C2CC(=O)N(c3ccc(C(C)C)cc3)C2)cc1` (centres undefined): “inactive”.
Consider `COc1ccc(/C=C/c2nc(C#N)c(NCc3ccc(F)cc3)o2)cc1OC`, for which the Potency entry is “inactive”.
In the case of `O=C(CC1Oc2ccccc2NC1=O)NCc1ccc(F)cc1` (centres undefined), the Potency result is “inactive”.
Turning to `Nc1scc[n+]1Cc1cccc2cccnc12`, the Potency entry is “inactive”.
On to `COc1ccc(Cc2nc3ccc(C(=O)NCc4ccc(OC)cc4OC)cc3o2)cc1`, for which the Potency result was “inactive”.
For the compound `Cc1cc(C)c(C2C3=C(Nc4c2c(C)nn4-c2ccccn2)c2ccccc2C3=O)c(C)c1` (centres undefined), the Potency was 25.1 µM (active).
As to `O=C(CSc1nc(-c2ccccc2)cs1)Nc1cccc([N+](=O)[O-])c1`, the Potency entry is “inactive”.
For the compound `CCN(CC)S(=O)(=O)c1ccc(NC(=O)c2cccnc2Cl)c(NC(=O)c2cccnc2Cl)c1`, the Potency was 31.6 µM (active).
With `CCn1c(=O)cc(OCC(=O)Nc2cc(Cl)c(OC)cc2OC)c2ccccc21`, the Potency result was “inactive”.
As to `CCC(Sc1nc2n[nH]c(C)c2c(=N)n1-c1ccccc1Cl)C(=O)N(CC)CC` (centres undefined), the Potency result was “inactive”.
Take `CC1=C(N2CCN(c3ncccn3)CC2)CCC1=O`: the Potency entry was “inactive”.
Turning to `CN(C)c1cc(N)c2ccccc2n1` (tested in a mixture with another compound), the Potency was 2.82 µM (active).
As for `CCN(CC)c1ccc(NC(=O)Cn2nc3c(cc2=O)CCCC3)c(C)c1`, the Potency result is “inactive”.
Turning to `CCn1c(Cc2cccs2)nnc1SCC(=O)c1ccc(C)cc1`, the Potency result was “inactive”.
`COc1cc(Cl)c(S(=O)(=O)N2CCN(Cc3ccc4c(c3)OCO4)CC2)cc1Cl`: the Potency entry was “inactive”.
As for `CCC(=O)N1c2ccccc2CC1C(=O)N1CCN(c2cccc(OC)c2)CC1` (centres undefined), the Potency entry is “inactive”.
In the case of `OC(COc1ccccc1)CN1CCN(c2cccc(Cl)c2)CC1` (centres undefined), the Potency entry was “inactive”.
For `COc1ccc(N2CCC(CNC(=S)Nc3c(C)cccc3C)C2)cc1` (centres undefined), the Potency is 39.8 µM (active).
In the case of `C#CCNc1ccc(C(=O)OCC)cc1`, the Potency entry is “inactive”.
Turning to `Cc1ccc(OCCOCCOc2ccc(Br)cc2/C=N\NC(=O)c2ccncc2)cc1`, the Potency entry was “inactive”.
With `Cc1csc2nc(COc3ccc(NC(=O)COc4ccccc4)cc3)cc(=O)n12`, the Potency entry is “inactive”.
The value for `Cc1cccc(-n2c(SCC(N)=O)nc3c(oc4ccccc43)c2=O)c1` was “inactive”; that for `Cc1cc2c(cc1C)NC1(C[C@H]3CCC(=O)N4CC[C@@H](C1)[C@@H]34)C(=NC(C)(C)CC(C)(C)C)N2` (some centres undefined) was 15.8 µM (active).
The same measure for `O=C(NCc1ccccc1)c1cccc(NC(=O)N2CCSc3ncccc32)c1`: “inactive”; for `CCOc1ccccc1NC(=O)CN1CCCN(Cc2cccc(Cl)c2)S1(=O)=O`: “inactive”.
For `Cc1cccc(NC(=O)Cn2nc(-c3ccc(Cl)cc3)c3ccccc3c2=O)c1`, the Potency result was “inactive”.
Regarding `O=C(COC(=O)c1ccc(O)cc1)Nc1nccs1`, the Potency entry was “inactive”.
With `COc1cc(/C=C2\SC(=S)N(Nc3ncc(C(F)(F)F)cc3Cl)C2=O)cc(OC)c1OC`, the Potency is 44.7 µM (active).
Take `Cc1cccc(N2CCN(c3ccc(C(=O)O)cc3NC(=O)c3ccccc3F)CC2C)c1` (centres undefined): the Potency was 56.2 µM (active).
Turning to `COc1ccc(/C=C2\CCc3ccccc3C2=O)c(OC)c1OC`, the Potency result is “inactive”.
Regarding `CC1(C)NC(=O)N(CCOc2cccc(Oc3ccccc3)c2)C1=O`, the Potency entry is “inactive”.
For `CCOc1cc2[nH]c(=O)n(Cc3ccc(C(=O)NCCCN4CCCC4=O)cc3)c(=O)c2cc1OCC`, the Potency entry was “inactive”.
For `O=C(COc1ccccc1)Nc1ccc(F)cc1`, the Potency entry was “inactive”.
Turning to `CCOC(=O)CN1C(C(=O)c2ccccc2)=C(OC(=O)C(C)(C)C)c2ccccc2S1(=O)=O`, the Potency result was “inactive”.
With `COc1ccc(C2C(C#N)=C(N)Oc3cc(N)ccc32)cc1OC` (centres undefined), the Potency result was “inactive”.
Regarding `COc1ccccc1NC(=O)Nc1nnc(Cc2ccc(F)cc2)s1`, the Potency result is “inactive”.
As to `CC(C)(C)c1ccc(NC(=O)COC(=O)CCc2nc3ccccc3c(=O)[nH]2)cc1`, the Potency result is “inactive”.
The same measure for `CCOC(=O)CC1C(=O)NCCN1c1nc2c(C)cccn2c(=O)c1/C=C1\SC(=S)N(C(C)CC)C1=O` (centres undefined): “inactive”.
For the compound `Cc1cc(C)c(NC(=O)CCc2c(C)nc3c(c(C)nn3C(C)(C)C)c2C)c(C)c1`, the Potency result was “inactive”.
The same measure for `O=C1CC(c2nnc(Cc3ccc(Cl)cc3)o2)CN1c1ccccc1` (centres undefined): “inactive”.
As for `CCn1c2c(c(=O)n3ncc(C(=O)N4CCN(c5ccccc5)CC4)c13)CN(Cc1ccc(OC)cc1)CC2`, the Potency result was “inactive”.
The value for `COc1cc(OC)c(C(=O)Nc2ccccc2-c2ccccc2)cc1OC` was “inactive”; that for `COc1cccc(-n2c(=O)c3c(C)c(C(=O)N(C)C)sc3n(CC(=O)NCCc3ccc(OC)c(OC)c3)c2=O)c1` was “inactive and 79.4 µM (active)”.
With `COc1ccc(CN2CCN(C(=O)CCC(=O)Nc3nnc(C(C)C)s3)CC2)cc1F`, the Potency result was “inactive”.
As to `Cc1ccc(NC(=O)NC(=O)N(C2CCCCC2)S(=O)(=O)c2ccccc2)cc1`, the Potency was 70.8 µM (active).
Consider `COc1ccc(OC)c(CN2CCN(C(=O)CNC(=O)c3cc(C)cc(C)c3)CC2)c1`, for which the Potency entry was “inactive”.
The value for `OC(c1ccccc1)C(CN1CCOCC1)c1ccccc1` (centres undefined) was “inactive”; that for `CCCCNC(=O)C1CCC(CNS(=O)(=O)c2ccc(NC(C)=O)cc2)CC1` (centres undefined) was “inactive”.
As for `O=C(C1CCC1)N1CCN(c2ccccc2)CC1`, the Potency entry was “inactive”.
Take `COc1ccc(CNC(=O)C2=Cc3cccc(OC)c3OC2)cc1OC`: the Potency result is “inactive”.
For the compound `O=C(CSc1oc(-c2ccco2)nc1S(=O)(=O)c1ccc(Cl)cc1)c1ccccc1`, the Potency entry is “inactive”.
Consider `CCOc1ccc(C2/C(=C(/O)c3ccc4c(c3)CC(C)O4)C(=O)C(=O)N2CCCn2ccnc2)cc1` (centres undefined), for which the Potency result was “inactive”.
The same measure for `COc1ccc(-c2nc(CN3CCN(c4ncccn4)CC3)c(C)o2)cc1C`: “inactive”; for `COc1ccc(CCNC(=O)c2c3c(nc4ccccc24)C(=O)N(C2CCCCC2)C3)cc1OC`: “inactive”; for `COc1ccc(OCCn2cc(C(=O)C3CCCCC3)c3ccccc32)cc1`: “inactive”.
The value for `COc1ccc(NC(=O)N2CCCn3nc(C)cc32)cc1OC` was “inactive”; that for `CC(CCCc1ccccc1)NC(=O)c1nn(-c2ccc(Cl)cc2)nc1CO` (centres undefined) was “inactive”; that for `Cc1nc([N+](=O)[O-])nn1C12CC3CC(CC(Br)(C3)C1)C2` was 56.2 µM (active).
With `O=C(CN1CCN(C(=O)c2ccco2)CC1)Nc1ccc(Cl)c(C(F)(F)F)c1`, the Potency result is “inactive”.
Take `COc1ccc(OC)c(-c2csc(NC(=O)C3=NNC(=O)CC3)n2)c1`: the Potency result was “inactive”.
On to `O=C(Nc1nnc(Cc2ccc(Cl)cc2)s1)c1ccncc1`, for which the Potency result is “inactive”.
The same measure for `COC(=O)c1ccc(/C=N/NC(=O)C(=O)N2CCCCCC2)cc1`: “inactive”.
On to `COc1ccc(NC(=O)c2ccc3nc(CCc4ccccc4)oc3c2)c(OC)c1`, for which the Potency entry is “inactive”.
Consider `COc1cccc(C(=O)NC2CCN(C#N)CC2)c1`, for which the Potency entry was “inactive”.
In the case of `CCOC(=O)NNc1cc(C(F)(F)F)ccn1`, the Potency result is “inactive”.
In the case of `O=C(NCCCO)C(=O)Nc1c2c(nn1-c1ccc(F)cc1)CSC2`, the Potency entry is “inactive”.
Turning to `CCOc1ccc(C2C(C(=O)Nc3ccc(Cl)cc3)=C(C)Nc3nc(C(F)(F)F)nn32)cc1` (centres undefined), the Potency entry was “inactive”.
`COc1cc(F)c(S(=O)(=O)N2CCCN(S(=O)(=O)c3ccc(N)cc3)CC2)c(F)c1`: the Potency result was “inactive”.
The same measure for `CCn1c(=O)c2cc(C(=O)NCCc3ccc(Cl)cc3)sc2c2ccccc21`: “inactive”; for `Cc1ccccc1NC(=O)Cn1c(=O)n(CCCCC(=O)NCc2ccccc2Cl)c(=O)c2ccccc21`: “inactive”; for `CC(=O)c1c(C)n(-c2ccc(N(C)C)cc2)c2ccc(OCC(N)=O)cc12`: 79.4 µM (active).
Turning to `COc1ccc(-c2cc(NCc3ccc(F)cc3)n3cnnc3n2)cc1`, the Potency result is “inactive”.
Regarding `Cc1c(CC(=O)N2CCN(C(=O)C3COc4ccccc4O3)CC2)c(=O)oc2c(O)c(O)ccc12` (centres undefined), the Potency is 2.82 µM (active).
The value for `CCN(CC)CCC(c1cc(OC)c(OC)c(OC)c1)c1c(OC)cc(OC)c2c(-c3ccccc3)cc(=O)oc12` (centres undefined) was “inactive”; that for `CCN(CC)c1ccc(NC(=O)CN2C(=O)c3cccnc3Oc3ccc(Cl)cc32)c(C)c1` was “inactive”.
Take `COc1cccc(NC(=O)Nc2ccc3c(c2)N(C)C(=O)c2ccccc2S3)c1`: the Potency result was “inactive”.
Turning to `CNS(=O)(=O)c1ccc(NC(=O)C2CC(=O)N(c3ccc(Cl)cc3)C2)cc1` (centres undefined), the Potency is 56.2 µM (active).
For `COC1C(CO)OC(n2cnc3c(=S)nc(N)[nH]c32)C1O` (centres undefined), the Potency is 17.8 µM (active).
For the compound `COc1ccc(C(=O)CSc2n[nH]c(N)n2)cc1`, the Potency was 56.2 µM (active).
The same measure for `CCOC(=O)c1nc(-c2ccc3c(c2)OCO3)[nH]c1C`: “inactive”.
